Glioma ERSR ind: induces the endoplasmic reticulum stress response in human glioma cells; 420,000 tested, 0.02% active; U87-MG GRP78 promoter luciferase reporter, 16 h; AID 602332; Potency, µM, most hits filed as activators; note: series mostly up to about 76 µM; nearly all actives have a fitted effect of over 35% in size
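ERSR induction read as luciferase luminescence (Bright-Glo, 10 min at room temperature) in stably transfected human U87-MG glioma cells exposed to compounds for 16 h, using GRP78 as sensor.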
ALOX12 inh: blocks human arachidonate 12S-lipoxygenase; P18054; purified 12hLO, xylenol orange hydroperoxide absorbance; Potency, µM (titrated, usually from 108 µM), most hits filed as inhibitors; 580,000 tested, 1.1% active
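Hydroperoxide product was detected by ferrous iron/xylenol orange as the 573 to 405 nm absorbance ratio. Arachidonic acid at 40 uM (final) was turned over for 30 min at room temperature by 150 nM human 12hLO, pH 7.0 Hepes buffer, after 15 min compound preincubation.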
IDH1 R132H inh: inhibitors of human mutant IDH1 R132H; 390,000 tested, 0.093% active; IDH1-R132H enzyme, NADPH consumption, diaphorase/resazurin fluorescence; Potency, µM (doses to about 76.6 µM), most hits filed as inhibitors; AID 602179; note: nearly all actives have a fitted effect of over 65% in size
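IDH1-R132H (0.5 ug/mL dispensed) in pH 7.5 Tris buffer was preincubated 30 min with compound, then given a substrate mix of 0.016 mM NADPH and 2 mM alpha-KG for 80 min at room temperature; remaining NADPH was read by diaphorase/resazurin fluorescence.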
TrxR1 substrate: substrates of rat thioredoxin reductase 1; Potency, µM (highest dose often 114 µM); purified TrxR1 substrate turnover, NADPH consumption readout; 390,000 tested, 0.01% active; O89049; AID 588456; note: nearly all actives have a fitted effect of over 50% in size
Target sequence (O89049 whole entry, looked up): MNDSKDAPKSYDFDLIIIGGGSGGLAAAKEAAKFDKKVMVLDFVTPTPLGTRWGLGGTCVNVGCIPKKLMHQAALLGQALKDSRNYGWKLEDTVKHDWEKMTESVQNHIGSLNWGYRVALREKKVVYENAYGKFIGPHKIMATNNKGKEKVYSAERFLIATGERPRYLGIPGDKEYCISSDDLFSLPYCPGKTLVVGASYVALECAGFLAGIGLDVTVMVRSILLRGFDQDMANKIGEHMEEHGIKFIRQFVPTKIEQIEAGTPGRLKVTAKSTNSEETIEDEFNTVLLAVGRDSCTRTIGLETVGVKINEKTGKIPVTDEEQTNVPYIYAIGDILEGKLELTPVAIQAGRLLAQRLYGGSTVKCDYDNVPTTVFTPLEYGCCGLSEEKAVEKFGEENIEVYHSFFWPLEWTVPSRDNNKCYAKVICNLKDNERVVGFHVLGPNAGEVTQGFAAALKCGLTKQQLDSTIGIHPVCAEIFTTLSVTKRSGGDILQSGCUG
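Rat TrxR1, dispensed at 90 nM, was prereduced with 400 uM NADPH (final) for 5 min at ~22 deg C, then incubated with compound 15 min before 400 uM selenite. A first-read NADPH fluorescence drop versus no-compound background flagged substrates.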
rTrxR1 inhibitor: blocks rat thioredoxin reductase 1; O89049; recombinant rTrxR1, NADPH fluorescence consumption, selenite substrate; Potency, µM (titrated, usually from 114 µM), hits mostly inhibitors; 390,000 tested, 1% active; note: nearly all actives have a fitted effect of over 65% in size
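Rat TrxR1 (90 nM in the dispensed reagent) was pre-reduced with 400 uM NADPH for 5 min at room temperature, then incubated with compound for 15 min. After 400 uM selenite was added, NADPH fluorescence (Ex 340/Em 450 nm) was followed for 8 min.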
Anesthetic bind: binds horse apoferritin like a general anesthetic; P02791; 350,000 tested, 0.074% active; apoferritin/1-aminoanthracene competitive binding, fluorescence; Potency, µM (doses to about 77.5 µM), most hits filed as inhibitors; note: nearly all actives have a fitted effect of over 20% in size
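Horse-spleen apoferritin (10 uM) in 50% saturated 1-aminoanthracene in PBS was incubated 10 min at room temperature with compound. Fluorescence (ex 380, em 535 nm) was normalized to free and bound 1-AMA, with concentration-response fitted by a four-parameter Hill equation.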
Resorufin autofl: autofluorescence interference, mutant IDH1 hit counter-screen. shares compounds with IDH1 R132H inh. Resorufin detection reagent fluorescence interference, cell-free. inhibition of signal, % at 51.2 µM. 750 tested, under 10 active. AID 623980
WT IDH1 inh: wild-type IDH1 (human) inhibition counterscreen. 750 tested, 9% active. shares compounds with IDH1 R132H inh. WT IDH1 enzyme, NADPH diaphorase/resazurin fluorescence. Potency, µM (doses to about 115 µM), most hits filed as inhibitors; note: nearly all actives have a fitted effect of over 55% in size
mIDH1 confirm: mutant IDH1 (human) inhibition, confirmed. shares compounds with IDH1 R132H inh. IDH1 R132H enzyme, NADPH diaphorase/resazurin fluorescence. Potency, µM (series often up to 76.6 µM), most hits filed as inhibitors. 750 tested, 83% active. AID 624002; note: nearly all actives have a fitted effect of over 50% in size
Of the large screens only hits and unclear results are named; the others gave an inactive call (follow-up assays come after a bar, where shown). A selection: hits, their analogues and other compounds. The true share with any hit is near 1.7%. Calls come from the whole dose curve; as a rule, active = well fitted curve in the direction sought with a large enough effect; inconclusive = small, poorly fitted or top-dose-only effect, or another doubt; inactive = no such curve, though single readings can be large; an effect the other way counts as inactive or inconclusive.

O=C1C(F)=CC(COC(c2ccccc2)(c2ccccc2)c2ccccc2)OC1n1cc(F)c(=O)[nH]c1=O (centres undefined)	ALOX12 inh 8.91µM, IDH1 R132H inh 26.1µM (no result: Anesthetic bind) | Resorufin autofl inactive | WT IDH1 inh 50.1µM | mIDH1 confirm 11.2µM
CN(c1ccccc1)c1ccc(/C=C/[N+](=O)[O-])cc1	IDH1 R132H inh 29.3µM, rTrxR1 inhibitor inconclusive | Resorufin autofl inactive | WT IDH1 inh 70.8µM | mIDH1 confirm 22.4µM
CC1(C(=O)N2CCN(c3ccccn3)CC2)CCOCC1	none (no result: Glioma ERSR ind, IDH1 R132H inh, TrxR1 substrate, rTrxR1 inhibitor, Anesthetic bind)
Cc1cc(C)c2c(n1)nn1c(C)c(CCC(=O)Nc3cccc(C)c3C)c(C)nc21	none
CCOC(=O)C1=C(C)N=c2s/c(=C\c3ccc(OCC(=O)O)cc3)c(=O)n2C1c1ccc(Cl)cc1 (centres undefined)	ALOX12 inh inconclusive, rTrxR1 inhibitor inconclusive
Cc1ccc(-c2csc(N3CCC[C@@H]3C(=O)NCCn3c(C(F)(F)F)nc4ccccc43)n2)cc1	Anesthetic bind inconclusive
CCCn1c(C2CCCN2c2nc(-c3cccc(Br)c3)cs2)nc2ccccc21 (centres undefined)	IDH1 R132H inh inconclusive | Resorufin autofl inactive | WT IDH1 inh inactive | mIDH1 confirm 25.1µM
NC(=O)c1sc2nc3c(c(-c4ccco4)c2c1N)CCCC3	none
Cc1ccccc1N/N=C/c1ccc(C#N)cc1	ALOX12 inh inconclusive
COC(=O)[C@@]12CCCCN1[C@H](c1ccc(-c3ccc(OC)cc3)c(OC)c1)[C@@H]1C(=O)N(C)C(=O)[C@@H]12	IDH1 R132H inh 35.5µM (no result: Anesthetic bind) | Resorufin autofl inactive | WT IDH1 inh inactive | mIDH1 confirm 5.01µM
CCOc1ccc(/C=C/C(=O)c2ccccc2)cc1OC	Glioma ERSR ind inconclusive, rTrxR1 inhibitor inconclusive
COc1ccc(C2CC(=O)Nc3c2c(C)nn3-c2ncnc3nc[nH]c23)cc1OC (centres undefined)	none (no result: Glioma ERSR ind, IDH1 R132H inh, TrxR1 substrate, rTrxR1 inhibitor, Anesthetic bind)
CCc1ccc(CN2CCC(CNC(=O)C(C)(C)C)CC2)nc1	none (no result: Glioma ERSR ind, IDH1 R132H inh, TrxR1 substrate, rTrxR1 inhibitor, Anesthetic bind)
CN1CCN(NC(=O)c2cc(-c3ccc(Cl)s3)nc3ccccc23)CC1	IDH1 R132H inh inconclusive | Resorufin autofl inactive | WT IDH1 inh inactive | mIDH1 confirm inactive
CC[C@H]1CN(C(=O)N2CCOCC2)CC[C@H]1CC(=O)Nc1nccs1	none (no result: Glioma ERSR ind, IDH1 R132H inh, TrxR1 substrate, rTrxR1 inhibitor, Anesthetic bind)
Cc1c(C)c2c(OCC(=O)O)cc3c(c2oc1=O)CCC(C)(C)O3	IDH1 R132H inh inconclusive, rTrxR1 inhibitor inconclusive | Resorufin autofl inactive | WT IDH1 inh inconclusive | mIDH1 confirm 17.8µM
C[C@H](CO)N1C[C@H](C)[C@@H](CN(C)Cc2ccc(C(=O)Nc3ccccc3N)cc2)Oc2c(NC(=O)C3CCCCC3)cccc2C1=O	IDH1 R132H inh 39.8µM (no result: Anesthetic bind) | Resorufin autofl inactive | WT IDH1 inh inconclusive | mIDH1 confirm 28.2µM
COc1ccc(CN(Cc2nc3ccccc3c(=O)[nH]2)C(=O)NC2CCCCC2)cc1	IDH1 R132H inh inconclusive | Resorufin autofl inactive | WT IDH1 inh inactive | mIDH1 confirm 28.2µM
Cc1ccc(-c2nnc(Nc3ccc(F)cc3)c3ccccc23)cc1S(=O)(=O)NC(C)C	IDH1 R132H inh inconclusive | Resorufin autofl inactive | WT IDH1 inh inactive | mIDH1 confirm inconclusive
